Reference: PubChem BioAssay (Tox21)
Records with an inconclusive call do not appear. Active and inactive are the calls of the source. Unless noted, calls come from the whole dose curve; as a rule, active = well fitted curve in the direction sought with a large enough effect in the repeat runs; inconclusive = weak or mixed curves; inactive = no such curve, though single readings can be large; an effect the other way counts as inactive or inconclusive.

What was measured:
[1] = qHTS assay to identify small molecule antagonists of the estrogen related receptor (ERR) signaling pathway from Tox21 library - cell viability counter screen (AID 1224834); note: nearly all actives have a fitted effect of over 30% in size
In short: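 CellTiter-Fluor fluorescence measured; ERR cells; 17.5 h compound incubation at 37 C; 30 min reagent step.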

[2] = target: Luciferin 4-monooxygenase (Photinus pyralis) (UniProt P08659); experiment: qHTS assay to identify small molecule inhibitors of firefly luciferase (AID 1224835); note: nearly all actives have a fitted effect of over 25% in size; note: potency is the fitted concentration of half-maximal effect; for activity change, negative = inhibition: series mostly up to about 120 µM
In short: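 Inhibition of purified Photinus luciferase is measured by luminescence. Substrate levels (D-luciferin, ATP) sit at their KM values. Each compound is tested in a concentration series.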

[3] = qHTS assay to identify small molecule agonists of the constitutive androstane receptor (CAR) signaling pathway - cell viability counter screen (AID 1224836); note: series mostly up to about 92 µM; nearly all actives have a fitted effect of over 45% in size
In short: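 Counter screen multiplexed with the CAR reporter readout: HepG2 cells co-transfected with hCAR and the CYP2B6-2.2kb construct receive a 15-concentration compound series and 0.75 uM PK11195 (final), then CellTiter-Fluor fluorescence is read after 23 h.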

[4] = qHTS assay to identify small molecule antagonists of the constitutive androstane receptor (CAR) signaling pathway - cell viability counter screen (AID 1224837); note: series mostly up to about 92 µM; nearly all actives have a fitted effect of over 45% in size
In short: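 Using CellTiter-Fluor, viability is scored in HepG2 cells stably carrying hCAR and a 2.2kb CYP2B6 reporter after 23 hr compound exposure across 15 concentrations, with CITCO present at 50 nM.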

[5] = target: Nuclear receptor subfamily 1 group I member 3 (Homo sapiens) (UniProt Q14994); experiment: qHTS assay to identify small molecule antagonists of the constitutive androstane receptor (CAR) signaling pathway (AID 1224838);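 note: HepG2 cells stably expressing hCAR with CYP2B6 luciferase reporter stimulated by CITCO; nearly all actives have a fitted effect of over 40% in size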
In short: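 Reporter luminescence was quantified after 24 h exposure of hCAR/CYP2B6-2.2kb double-stable HepG2 cells to compounds at 15 concentrations in the presence of 50 nM CITCO final.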

[6] = target: Nuclear receptor subfamily 1 group I member 3 (Homo sapiens) (UniProt Q14994); experiment: qHTS assay to identify small molecule agonists of the constitutive androstane receptor (CAR) signaling pathway (AID 1224839); note: nearly all actives have a fitted effect of over 15% in size; note: potency is the fitted concentration of half-maximal effect; for activation: series mostly up to about 92 µM
In short: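 A 15-concentration quantitative screen uses HepG2 cells co-transfected stably with human CAR and CYP2B6-2.2kb reporter. Treatment lasts 24 h with 0.75 uM PK11195 final present; ONE-Glo luminescence is the signal.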

[7] = qHTS assay to identify small molecule antagonists of the estrogen related receptor signaling pathway with the pleiotropic PPARgamma coactivator (PGC) from Tox21 10K library - cell viability counter screen (AID 1224840; active = well fitted cell-killing curve with a large enough effect in the repeat runs, not every such curve was filed as active; note: nearly all actives have a fitted effect of over 40% in size)
In short: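 Here the PGC/ERR cells serve as a cytotoxicity control: they are exposed to compounds for 17.5 hours at 37 C, and live-cell signal is quantified using CellTiter-Fluor fluorescence.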

[8] = target: Thyrotropin receptor (Homo sapiens) (UniProt P16473); experiment: qHTS assay to identify small molecule agonists of the thyroid stimulating hormone receptor (TSHR) signaling pathway (AID 1224843; calls by dose curve; note: nearly all actives have a fitted effect of over 45% in size)
In short: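 HEK293 cells stably bearing the thyrotropin receptor were plated at 800 cells/well and challenged with compound (30 min, RT). Accumulated cAMP was quantified via cAMP-d2 competing for cryptate-tagged antibody.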

[9] = qHTS assay to identify small molecule antagonists of the estrogen related receptor signaling pathway with the pleiotropic PPARgamma coactivator (PGC) from Tox21 10K library (AID 1224841; call rule not given here; note: series mostly up to about 92 µM; actives are mostly falling curves and most rising ones were filed inactive; nearly all actives have a fitted effect of over 50% in size)
In short: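 Each well held 2,000 PGC/ERR cells, pre-incubated six hours (37 C, 5% CO2). Test substances in DMSO were added by pin tool and left for 18 h at 37 C before luciferase detection by One-Glo.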

[10] = qHTS assay to identify small molecule agonists of the estrogen related receptor signaling pathway with the pleiotropic PPARgamma coactivator (PGC) from Tox21 10K library (AID 1224842); note: nearly all actives have a fitted effect of over 15% in size
In short: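 Luminescence from One-Glo (30 min, room temperature) measured after PGC/ERR cells had 18 h at 37 C with pinned compound (23 nL in DMSO). Cells had been seeded at 2,000 per well and pre-incubated 6 h.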
% is set by controls: 0 for no effect and ±100 for the full control effect.

Nuclear receptor subfamily 1 group I member 3 (Homo sapiens), sequence (Q14994 whole entry, looked up): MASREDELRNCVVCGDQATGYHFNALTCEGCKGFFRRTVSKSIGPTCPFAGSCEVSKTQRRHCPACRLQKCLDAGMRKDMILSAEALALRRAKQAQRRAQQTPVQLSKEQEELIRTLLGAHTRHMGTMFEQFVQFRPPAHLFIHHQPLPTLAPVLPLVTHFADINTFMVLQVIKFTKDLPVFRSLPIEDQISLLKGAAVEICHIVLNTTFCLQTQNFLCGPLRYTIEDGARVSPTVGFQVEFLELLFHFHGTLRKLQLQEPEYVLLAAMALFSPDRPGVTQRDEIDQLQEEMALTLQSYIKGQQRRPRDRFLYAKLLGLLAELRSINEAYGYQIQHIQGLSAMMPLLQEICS
Luciferin 4-monooxygenase (Photinus pyralis), sequence (P08659 whole entry, looked up): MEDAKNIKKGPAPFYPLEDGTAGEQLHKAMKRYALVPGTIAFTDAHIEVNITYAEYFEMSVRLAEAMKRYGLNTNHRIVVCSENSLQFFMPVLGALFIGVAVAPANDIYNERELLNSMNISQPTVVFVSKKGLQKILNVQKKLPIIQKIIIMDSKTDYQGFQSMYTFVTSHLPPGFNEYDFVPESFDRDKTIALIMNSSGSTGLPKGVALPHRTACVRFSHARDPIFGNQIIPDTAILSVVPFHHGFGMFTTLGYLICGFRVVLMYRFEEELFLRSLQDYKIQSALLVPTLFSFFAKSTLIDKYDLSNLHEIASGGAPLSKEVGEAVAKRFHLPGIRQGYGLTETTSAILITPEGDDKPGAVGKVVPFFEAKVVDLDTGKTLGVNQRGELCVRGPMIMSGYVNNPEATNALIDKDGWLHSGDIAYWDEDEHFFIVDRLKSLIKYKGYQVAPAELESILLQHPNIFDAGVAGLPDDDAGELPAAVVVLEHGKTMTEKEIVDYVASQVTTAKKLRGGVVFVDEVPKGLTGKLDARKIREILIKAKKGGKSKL
Thyrotropin receptor (Homo sapiens), sequence (P16473 whole entry, looked up): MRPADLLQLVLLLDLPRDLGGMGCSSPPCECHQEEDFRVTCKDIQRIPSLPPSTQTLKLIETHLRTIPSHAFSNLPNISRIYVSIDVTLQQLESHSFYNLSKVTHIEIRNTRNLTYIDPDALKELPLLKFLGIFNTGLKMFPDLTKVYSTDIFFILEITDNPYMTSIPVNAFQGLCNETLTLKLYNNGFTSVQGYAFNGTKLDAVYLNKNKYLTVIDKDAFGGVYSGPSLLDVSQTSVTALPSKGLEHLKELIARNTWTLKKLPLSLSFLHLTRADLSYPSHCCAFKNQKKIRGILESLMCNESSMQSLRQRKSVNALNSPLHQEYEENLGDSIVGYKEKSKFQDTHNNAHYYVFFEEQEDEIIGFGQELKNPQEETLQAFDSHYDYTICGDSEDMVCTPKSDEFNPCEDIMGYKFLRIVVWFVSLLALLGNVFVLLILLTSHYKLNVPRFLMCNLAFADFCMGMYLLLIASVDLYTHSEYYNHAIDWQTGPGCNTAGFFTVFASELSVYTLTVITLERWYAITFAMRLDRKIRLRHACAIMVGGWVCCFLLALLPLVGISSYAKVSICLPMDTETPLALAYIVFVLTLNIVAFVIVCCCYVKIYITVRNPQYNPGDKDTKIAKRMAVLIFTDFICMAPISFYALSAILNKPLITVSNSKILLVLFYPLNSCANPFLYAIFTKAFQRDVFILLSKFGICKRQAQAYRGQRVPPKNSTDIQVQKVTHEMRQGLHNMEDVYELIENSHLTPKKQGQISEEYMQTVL

O=C1CCCCCCCCCCC(=O)OCCO1
inactive: Potency [1] | Potency [2] | Potency [3] | Potency [4] | Potency [5] | Potency [6]

COc1cc(Cl)ccc1Cl
inactive: Potency [1] | Potency [2] | Potency [3] | Potency [4] | Potency [5] | Potency [6] | Potency [7] | Potency [8]

CCCOc1ccc2c(c1)CC[C@@H]1[C@@H]2CC[C@]2(C)C(OC)CC[C@@H]12 (some centres undefined)
inactive: Potency [1] | Potency [2] | Potency [3] | Potency [4] | Potency [5] | Potency [6] | Potency [7] | Potency [9] | Potency [10] | Potency [8]

NC(=O)Cc1cccc(C(=O)c2ccccc2)c1N
inactive: Potency [1] | Potency [2] | Potency [3] | Potency [4] | Potency [5] | Potency [6] | Potency [7]

COc1cc(N)c(Cl)cc1C(=O)NC1CCN(Cc2ccccc2)CC1
inactive: Potency [1] | Potency [2] | Potency [3] | Potency [4] | Potency [5] | Potency [7] | Potency [8]
active: Potency [6] 6.68 µM

CC(C)Nc1nc(N)nc(Cl)n1
inactive: Potency [1] | Potency [2] | Potency [3] | Potency [4] | Potency [5] | Potency [6] | Potency [7] | Potency [8]

Cc1ccc(C(C)C)cc1O
inactive: Potency [1] | Potency [2] | Potency [3]

CN1CCN(C2=Nc3cc(F)ccc3Cc3ccccc32)CC1
inactive: Potency [1] | Potency [2] | Potency [3] | Potency [4] | Potency [5] | Potency [6] | Potency [7] | Potency [9] | Potency [10] | Potency [8]

CC/C=C\CCOC(=O)CCCCC
inactive: Potency [1] | Potency [2] | Potency [3] | Potency [4] | Potency [5] | Potency [6] | Potency [7] | Potency [9] | Potency [10] | Potency [8]

CC1=C(O)C(=O)OC1C (centres undefined)
inactive: Potency [1] | Potency [2] | Potency [3] | Potency [4] | Potency [5] | Potency [6] | Potency [7] | Potency [8]

CCCCCCn1c(=O)c2c(ncn2C)n(C)c1=O
inactive: Potency [1] | Potency [2] | Potency [3] | Potency [4] | Potency [5] | Potency [6] | Potency [7] | Potency [9] | Potency [10]

COc1cc2c(cc1N)oc1ccccc12
active: Potency [2] 36.3 µM | Potency [6] 31.3 µM
inactive: Potency [1] | Potency [3] | Potency [4] | Potency [5] | Potency [7] | Potency [9]

FC(F)(F)C(Cl)(Cl)Cl
inactive: Potency [1] | Potency [2] | Potency [3] | Potency [4] | Potency [5] | Potency [6] | Potency [8]

CCc1nnc(NS(=O)(=O)c2ccc(N)cc2)s1
inactive: Potency [1] | Potency [2] | Potency [3] | Potency [4] | Potency [6] | Potency [7] | Potency [9] | Potency [10] | Potency [8]

O=C(O)CN(CCN(CC(=O)O)CC(=O)O)CCN(CC(=O)O)CC(=O)O
inactive: viability change, negative = cytotoxic [1] 4.74% [at 19 µM] | activity change, negative = inhibition [2] 2.77% [at 23.6 µM] | viability change, negative = cytotoxic [3] -25% [at 19 µM] | activity change, negative = cytotoxicity [4] -28.8% [at 19 µM] | activity, negative = inhibition [5] -23.7% [at 19 µM] | viability change, negative = cytotoxic [7] 0.226% [at 19 µM] | activity, negative = inhibition [9] 0.933% [at 19 µM] | activation [10] 0.186% [at 19 µM]

CC(=O)N[C@@H](CC(C)C)C(=O)O
inactive: Potency [1] | Potency [2] | Potency [3] | Potency [4] | Potency [5] | Potency [9] | Potency [10]

CC(=O)OC1C2(C)CCC(C2)C1(C)C (centres undefined)
inactive: Potency [1] | Potency [2] | Potency [3] | Potency [4] | Potency [7] | Potency [9] | Potency [10] | Potency [8]

COc1ccc(S(=O)(=O)Nc2nnc(CC(C)C)s2)cc1
inactive: Potency [1] | Potency [2] | Potency [3] | Potency [4] | Potency [7]

O=C(CCCl)NCc1ccccc1
inactive: Potency [1] | Potency [2] | Potency [3] | Potency [4] | Potency [5] | Potency [9] | Potency [10] | Potency [8]

C=CCCCCCCCCO
inactive: Potency [1] | Potency [2] | Potency [3] | Potency [4] | Potency [7]

CN(C)Cc1ccccc1
inactive: Potency [1] | Potency [2] | Potency [3] | Potency [4] | Potency [7] | Potency [8]

CC1CN(c2ccccc2)NC1=O (centres undefined)
inactive: Potency [1] | Potency [2] | Potency [3] | Potency [4] | Potency [5] | Potency [7] | Potency [8]

OCC(CBr)(CBr)CBr
inactive: Potency [1] | Potency [3] | Potency [4] | Potency [5] | Potency [7]
active: Potency [2] 70.7 µM

CCCCCCCCCCCCCCCCOP(=O)([O-])OCC[N+](C)(C)C
inactive: Potency [1] | Potency [2] | Potency [3] | Potency [4] | Potency [6] | Potency [7] | Potency [9] | Potency [10] | Potency [8]

CN1C(=O)CC(c2ccccc2)C1=O (centres undefined)
inactive: Potency [1] | Potency [2] | Potency [3] | Potency [4] | Potency [7]

Clc1cccc(-c2cc(Cl)cc(Cl)c2)c1
inactive: Potency [1] | Potency [2] | Potency [3] | Potency [4] | Potency [5] | Potency [7] | Potency [9] | Potency [10]

CCCN(CCC)C(=O)C(CCC(=O)O)NC(=O)c1ccccc1 (centres undefined)
inactive: Potency [1] | Potency [2] | Potency [3] | Potency [4] | Potency [5] | Potency [9] | Potency [10]

CCOC(=O)NCCC[Si](OCC)(OCC)OCC
inactive: Potency [1] | Potency [2] | Potency [3] | Potency [4] | Potency [5] | Potency [7] | Potency [9] | Potency [10] | Potency [8]
